Reference: PubChem BioAssay (EPA / NIEHS)
Calls of active or inactive are those of the source. How the source made its calls: active means hit-call score of the fitted dose curve at least 0.9, where 1 is the maximum; inactive means score below 0.9.

read-out: Cytochrome P450 (CYP1A1), CYP1A1 (gene 1543); experiment: LTEA_HepaRG_CYP1A1: Life Technologies and Expression Analysis (LTEA) Assay for Cytochrome P450 (CYP1A1) using HepaRG (AID 2283454); settings: mRNA level, 48 h; actives raise or lower the signal
Description: LTEA_HepaRG is a cell based, multiplexed-readout assay that uses HepaRG, a human liver cell line, with measurements taken at 48 hours after chemical dosing on a 96-well plate.LTEA_HepaRG_CYP1A1 is one of 102 assay component(s) measured in the LTEA HepaRG cell culture assay. It is a marker of NR mediated metabolism.Data from the assay component LTEA_HepaRG_CYP1A1 was analyzed into 1 endpoint. This assay endpoint, LTEA_HepaRG_CYP1A1, was analyzed with bidirectional fitting relative to DMSO as the negative control and baseline of activity. Using a type of inducible reporter, measures of mRNA induction for gain or loss-of-signal activity can be used to understand regulation of transcription factor activity. To generalize the intended target to other relatable targets, this assay endpoint is annotated to the cyp intended target family, where the subfamily is xenobiotic metabolism.
A total of 1060 chemcials from the ToxCast library were tested in eight-point concentration-response experiments. Cell culture and cytotoxicity assays were conducted at Thermo Fisher Scientific's Custom Services facility (Madison, WI). A single lot of human HepaRG cells (Thermo Fisher Scientific, Frederick, MD) was used for the cell culture experiments. 96-well format collagen type I coated plates of human HepaRG cells were prepared using established methods. Briefly, cryopreserved HepaRG cells were thawed, plated at a density of approximately 100,000 cells/well in HepaRG Thaw, Plate, and General Purpose media (HPRG770, Thermo Fisher Scientific), and incubated for 48 hours. 0.5% DMSO was selected as vehicle control to balance the requisite need of DMSO in HepaRG cultures to maintain differentiation (for example, baseline metabolism, proportions of hepatocytes vs. cholangiocytes), while enabling further hepatic receptor pathway activation (for example, PXR and CAR) in response to chemical exposure. 48 hours after plating, the culture medium was replaced with HepaRG Serum-Free Incudtion Media. Cells were exposed to each test chemical in duplicate and maintained in CO2 incubators for another 48 hours. Chemical plates were thawed to room temperature and 200x concentrations of treatment groups were prepared. 8-point conentration-reponse curves were made with the highest exposure at 100 uM, followed by half-log dilutions, all in 0.5% DMSO. Each test plate contained variouse controls, induction positive controls (1mM phenobarbital), cytotoxicity positive controls ([…] aflatoxin B1), vehicle controls (0.5% DMSO), and total lysis controls (0.5% DMSO). Cell morphology images were taken using an Essen IncuCyte FLR automated microscope, with six 96-well plates imaged in about 24 minutes. Images were captured and exported and JPEG files. Spent culture media was transfered to black-well plates for the LDH assay, and remaining media was sorted at -80 C for later use. Cells were treated with RLT buffer and frozen until shipped for gene expression analysis. Total RNA was isolated from the cell suspension in 75 uL of Buffer RLT (Qiagen, Germantown, MD 20874) by Quintiles/Expression Analysis (Durham, NC) using a custom isolation procedure. Total RNA from each plate well was transferred to a preamplification plate. Fluidigm's 96.96 Dynamic ArrayTM (Fluidigm, Amsterdam, the Netherlands) technology was used for gene expression analyses by quantitative reverse transcription polymerase chain reaction (qRT-PCR, performed by Quintiles/Expression Analysis, Durham, NC)89. Standard TaqManTM Assays (Applied Biosystems/ThermoFisher Scientific, Foster City, CA) were used to assess the expression of 93 genes selected based on their selectivity and sensitivity to important hepatic receptors known to be modulated by environmental chemicals; importance in human hepatocyte functionality; and hepatotoxicity. […]

Row | SMILES | outcome | AC50
1 | CCCCCOC(C)=O | inactive | –
2 | c1ccc2cc3ccccc3cc2c1 | – | 10.5 µM (active)
3 | CCCCCCCCCCCCCCO | – | 50 µM (active)
4 | NC(=O)N(O)[C@@H]1COc2cc(OCc3ccccc3)ccc21 | – | 40.2 µM (active)
5 | Cn1cc[nH]c1=S | – | 37.4 µM (active)
6 | CCOC(N)=O | – | 50 µM (active)
7 | CCc1ccc(O)c(C(C)(C)C)c1 | – | 50 µM (active)
8 | CCOc1ccc2[nH]cc(C(=O)NCc3ccccc3)c(=O)c2n1 | – | 34 µM (active)
9 | CCCCCCCC/C=C\CCCCCCCC(=O)OC[C@@H](O)[C@H]1OC[C@H](O)[C@H]1O | inactive | –
10 | CC[C@H](C)C(=O)O[C@H]1C[C@H](O)C=C2C=C[C@H](C)[C@H](CC[C@@H](O)C[C@@H](O)CC(=O)O)[C@H]21 | – | 9.15 µM (active)
11 | c1ccc2ncccc2c1 | – | 83.2 µM (active)
12 | CCc1cccc(CC)c1N | – | 50 µM (active)
13 | OCC(CO)(CO)CO | inactive | –
14 | NC(=O)N1c2ccccc2C=Cc2ccccc21 | inactive | –
15 | Cc1nc(-c2ccccn2)ncc1C(=O)Nn1cc(C)c2cc(F)ccc21 | – | 18.6 µM (active)
16 | OCCOCCOCCO | – | 84.1 µM (active)
17 | OC[C@H]1O[C@@](CO)(O[C@H]2O[C@H](CO)[C@@H](O)[C@H](O)[C@H]2O)[C@@H](O)[C@@H]1O | – | 67.1 µM (active)
18 | CC(C)c1nnc2ccc(-c3ocnc3-c3cc(F)ccc3F)cn12 | – | 29.9 µM (active)
19 | COS(C)(=O)=O | inactive | –
20 | c1ccc(C(O[C@@H]2CCCN(CCc3ccc4c(c3)OCO4)C2)c2ccccc2)cc1 | – | 13.2 µM (active)

Row | SMILES | outcome | AC50
21 | CCn1nc(C)c2c1C(=O)NCC(c1ccc(O)cc1)=N2 | – | 40 µM (active)
22 | CCCCCCCCCCCCCCCCOS(=O)(=O)O | – | 14.9 µM (active)
23 | O=S1(=O)CCCO1 | inactive | –
24 | CC(C)CCCCCCOC(=O)C1CCCCC1C(=O)OCCCCCCC(C)C (stereo not given) | – | 75.6 µM (active)
25 | c1ccc2c(c1)-c1cccc3c1c-2cc1ccccc13 | – | 0.851 µM (active)
26 | CC(=O)c1ccccc1 | – | 76.7 µM (active)
27 | Cc1nccn1-c1ccc(Sc2cccc(C3(C(N)=O)CCOCC3)c2)cc1 | inactive | –
28 | O=C(O)c1ccc2c(c1)nc(C(=O)NC1CCN(C3CC3)CC1)n2Cc1cc(-c2ccc(Cl)s2)on1 | – | 12 µM (active)
29 | CCCC(CCC)C(=O)O | – | 64.3 µM (active)
30 | C[C@@H](Oc1ccc(CNC(=O)c2cccnc2Oc2ccc3c(c2)OCO3)c(F)c1)C(=O)O | inactive | –
31 | OCc1ccccc1 | inactive | –
32 | C=CCc1cc(S(=O)(=O)c2ccc(O)c(CC=C)c2)ccc1O | inactive | –
33 | COCc1nnc(-c2ccc[n+]([O-])c2)n1-c1c(Cl)c(Cl)cc2[nH]c(=O)c(=O)[nH]c12 | – | 50 µM (active)
34 | CCCCN1C(=O)[C@@H]([C@H](O)C2CCCCC2)NC(=O)C12CCN(Cc1ccc(Oc3ccc(C(=O)O)cc3)cc1)CC2 | – | 2.16 µM (active)
35 | C[C@]12C=CC(=O)C=C1CC[C@H]1[C@@H]3C[C@@H](O)[C@](O)(C(=O)CO)[C@@]3(C)C[C@H](O)[C@@]12F | – | 50 µM (active)
36 | O=C(O)c1cccc(C(=O)O)c1 | – | 50 µM (active)
37 | COc1cc(C(C)C)c2c(c1)S(=O)(=O)N(COc1cc(=O)n3cccc(OCCN4CCCCC4)c3n1)C2=O | inactive | –
38 | C=CN1CCCC1=O | – | 50 µM (active)
39 | CCCCCCOC(=O)CC(CC(=O)OCCCCCC)(OC(=O)CCC)C(=O)OCCCCCC | inactive | –
40 | CCCCCCCCN(C)C | inactive | –
